Drawing on ChEMBL document CHEMBL1961873, “Compounds: GSK PKIS; Assays: Nanosyn kinase panel” (2012), this text covers inhibition for 20 compounds.

Values joined by “and” are separate entries in the source; they are usually repeats but may differ in a detail not shown here. Identical values can stand only once.

For assay [1], the target named is Ribosomal protein S6 kinase alpha-6 (Homo sapiens) (UniProt Q9UK32). The following applies: at 1 µM.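 Further: each value is a mean inhibition of RSK4 from a GSK PKIS panel screen.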
In assay [2] the target is T1, Serine/threonine-protein kinase Sgk1 (Homo sapiens) (UniProt O00141).
T1 sequence (whole entry): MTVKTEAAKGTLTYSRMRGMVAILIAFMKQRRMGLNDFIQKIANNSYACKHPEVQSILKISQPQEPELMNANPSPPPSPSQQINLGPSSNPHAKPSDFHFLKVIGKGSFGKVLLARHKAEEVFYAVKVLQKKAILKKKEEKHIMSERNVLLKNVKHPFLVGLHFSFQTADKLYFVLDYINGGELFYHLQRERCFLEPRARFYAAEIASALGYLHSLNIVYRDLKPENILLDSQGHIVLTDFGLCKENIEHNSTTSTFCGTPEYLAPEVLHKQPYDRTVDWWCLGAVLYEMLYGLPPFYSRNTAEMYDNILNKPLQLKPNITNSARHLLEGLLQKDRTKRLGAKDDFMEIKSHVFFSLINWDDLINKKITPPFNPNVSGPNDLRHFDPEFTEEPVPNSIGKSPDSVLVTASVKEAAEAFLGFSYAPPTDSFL
The following applies: at 0.1 µM.

Assay [3] deals with T1, Serine/threonine-protein kinase Sgk1 (Homo sapiens). Particulars: at 1 µM.
For assay [4], the target named is T2, Serine/threonine-protein kinase Sgk2 (Homo sapiens) (UniProt Q9HBY8).
T2 sequence (whole entry): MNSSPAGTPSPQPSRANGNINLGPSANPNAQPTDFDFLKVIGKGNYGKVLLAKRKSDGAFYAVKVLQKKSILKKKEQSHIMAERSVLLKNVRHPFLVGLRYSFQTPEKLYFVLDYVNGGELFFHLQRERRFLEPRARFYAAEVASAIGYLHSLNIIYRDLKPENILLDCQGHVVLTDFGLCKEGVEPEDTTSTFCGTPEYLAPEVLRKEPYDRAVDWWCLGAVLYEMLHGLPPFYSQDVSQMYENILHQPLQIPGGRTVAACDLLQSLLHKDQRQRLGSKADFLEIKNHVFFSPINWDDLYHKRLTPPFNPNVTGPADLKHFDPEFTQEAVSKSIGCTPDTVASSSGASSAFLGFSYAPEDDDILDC
The following applies: at 0.1 µM.

In assay [5] the target is T2, Serine/threonine-protein kinase Sgk2 (Homo sapiens). Particulars: at 1 µM.
Assay [6] has as its target T3, Serine/threonine-protein kinase Sgk3 (Homo sapiens) (UniProt Q96BR1).
T3 sequence (whole entry): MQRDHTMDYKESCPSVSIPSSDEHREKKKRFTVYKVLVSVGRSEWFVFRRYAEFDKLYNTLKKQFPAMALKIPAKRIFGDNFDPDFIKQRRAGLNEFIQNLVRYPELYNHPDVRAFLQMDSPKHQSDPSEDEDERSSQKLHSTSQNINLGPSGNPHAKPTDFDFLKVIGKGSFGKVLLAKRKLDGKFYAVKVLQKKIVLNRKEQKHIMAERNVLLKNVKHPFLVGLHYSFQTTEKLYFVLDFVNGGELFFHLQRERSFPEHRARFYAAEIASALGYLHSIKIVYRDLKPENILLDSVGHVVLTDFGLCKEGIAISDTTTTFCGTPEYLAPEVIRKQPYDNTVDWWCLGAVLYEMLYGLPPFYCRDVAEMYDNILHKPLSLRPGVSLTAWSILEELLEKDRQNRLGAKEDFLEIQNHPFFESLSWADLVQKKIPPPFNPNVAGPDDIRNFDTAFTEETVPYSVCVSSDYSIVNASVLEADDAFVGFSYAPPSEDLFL
Particulars: at 0.1 µM.

Assay [7] addresses T3, Serine/threonine-protein kinase Sgk3 (Homo sapiens). The following applies: at 1 µM.
The target of assay [8] is 5'-AMP-activated protein kinase catalytic subunit alpha-1 (Homo sapiens) (UniProt Q13131). Particulars: at 0.1 µM.
The target is the same in assay [9]. The following applies: at 1 µM.
Assay [10] deals with 5'-AMP-activated protein kinase catalytic subunit alpha-2 (Homo sapiens) (UniProt P54646). The following applies: at 0.1 µM.
Chain of 5'-AMP-activated protein kinase catalytic subunit alpha-2 (Homo sapiens) (P54646 whole entry, looked up): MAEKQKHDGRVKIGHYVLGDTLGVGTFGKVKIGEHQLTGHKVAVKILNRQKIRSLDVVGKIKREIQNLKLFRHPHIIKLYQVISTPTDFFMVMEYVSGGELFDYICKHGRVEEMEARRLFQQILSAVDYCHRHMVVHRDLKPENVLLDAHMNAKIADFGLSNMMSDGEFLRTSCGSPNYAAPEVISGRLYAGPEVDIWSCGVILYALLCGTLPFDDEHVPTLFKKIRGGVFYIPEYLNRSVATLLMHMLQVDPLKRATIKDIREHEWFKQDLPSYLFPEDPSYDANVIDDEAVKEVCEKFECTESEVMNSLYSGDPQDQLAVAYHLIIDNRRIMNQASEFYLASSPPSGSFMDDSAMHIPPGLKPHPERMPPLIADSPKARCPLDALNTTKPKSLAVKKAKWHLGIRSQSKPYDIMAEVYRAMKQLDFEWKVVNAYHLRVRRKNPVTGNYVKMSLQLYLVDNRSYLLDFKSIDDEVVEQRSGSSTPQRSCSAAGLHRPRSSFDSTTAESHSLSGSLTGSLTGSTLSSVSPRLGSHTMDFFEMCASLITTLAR

Chain of 5'-AMP-activated protein kinase catalytic subunit alpha-1 (Homo sapiens) (Q13131 whole entry, looked up): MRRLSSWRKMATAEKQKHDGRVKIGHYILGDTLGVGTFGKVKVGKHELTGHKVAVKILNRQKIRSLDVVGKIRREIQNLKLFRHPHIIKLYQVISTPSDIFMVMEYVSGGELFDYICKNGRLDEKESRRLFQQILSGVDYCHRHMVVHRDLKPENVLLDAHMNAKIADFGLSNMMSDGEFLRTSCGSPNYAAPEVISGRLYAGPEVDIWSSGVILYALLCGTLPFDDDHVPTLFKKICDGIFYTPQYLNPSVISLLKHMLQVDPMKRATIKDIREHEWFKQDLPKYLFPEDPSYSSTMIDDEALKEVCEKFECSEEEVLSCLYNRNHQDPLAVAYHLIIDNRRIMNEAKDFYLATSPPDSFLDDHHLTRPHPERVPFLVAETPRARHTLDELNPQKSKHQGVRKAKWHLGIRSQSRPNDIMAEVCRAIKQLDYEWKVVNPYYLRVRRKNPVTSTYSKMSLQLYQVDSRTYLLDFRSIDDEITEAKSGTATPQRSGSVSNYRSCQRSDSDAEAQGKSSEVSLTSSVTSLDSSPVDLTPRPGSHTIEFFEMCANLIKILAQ
Chain of Ribosomal protein S6 kinase alpha-6 (Homo sapiens) (Q9UK32 whole entry): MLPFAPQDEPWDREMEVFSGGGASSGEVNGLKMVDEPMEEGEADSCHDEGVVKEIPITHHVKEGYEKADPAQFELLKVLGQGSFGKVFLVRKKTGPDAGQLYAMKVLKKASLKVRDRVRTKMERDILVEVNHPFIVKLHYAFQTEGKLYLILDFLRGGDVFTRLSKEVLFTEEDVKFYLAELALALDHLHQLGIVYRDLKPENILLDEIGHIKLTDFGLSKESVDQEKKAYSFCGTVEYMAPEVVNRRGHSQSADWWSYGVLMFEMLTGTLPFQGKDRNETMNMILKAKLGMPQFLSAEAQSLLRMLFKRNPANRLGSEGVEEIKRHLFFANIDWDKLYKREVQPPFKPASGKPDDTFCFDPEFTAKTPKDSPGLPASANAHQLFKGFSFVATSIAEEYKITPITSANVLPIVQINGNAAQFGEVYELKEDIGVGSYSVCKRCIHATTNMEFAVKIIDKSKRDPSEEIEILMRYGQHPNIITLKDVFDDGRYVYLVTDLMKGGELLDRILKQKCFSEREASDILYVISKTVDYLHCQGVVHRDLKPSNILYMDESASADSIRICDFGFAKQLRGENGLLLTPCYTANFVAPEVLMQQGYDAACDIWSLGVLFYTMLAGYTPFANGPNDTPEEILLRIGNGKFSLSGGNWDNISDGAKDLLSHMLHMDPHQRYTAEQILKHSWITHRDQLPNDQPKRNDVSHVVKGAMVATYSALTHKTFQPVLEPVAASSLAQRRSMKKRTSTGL

In the case of `COc1cccc(-n2ncc3c(N/N=C/c4ccc(C(=O)NCCN(C)C)cc4)ncnc32)c1`, the inhibition turned out to be 6.67% in assay [1]; 8.85% in [2]; 47.9% in assay [3]; 6.05% in [4]; 40.1% in assay [5]; 3.22% in assay [6]. Also, the inhibition in assay [7] was determined as 3.92%; in assay [8], 3.69%; in assay [9], 12.3%; in assay [10] it was 2.3%.

Consider `Nc1ncnc2occ(-c3ccc(NC(=O)Nc4cc(C(F)(F)F)ccc4F)cc3)c12`, for which the inhibition in [1] is 9.97% and 5.9%; in [2], 1.7% and 0.49%; in assay [3], 3.4% and 1.19%; in assay [4] it was -0.51% and 1.78%; in assay [5], 2.34% and 2.65%; in assay [6], 1.18% and 0.24%. Besides, the inhibition in [7] was 1.67% and -1.01%; in [8], 2.02% and -1.41%; in assay [9], 1.94% and -0.8%; in assay [10], -0.22% and 3.36%.

Take `COc1cccc(Nc2nccc(-c3cnn4ncccc34)n2)c1`: the inhibition in assay [1] is 4.34%; in assay [2], 1.84%; in [3], 9.81%; in assay [4] it was 7.46%; in assay [5] it was 6.98%; in assay [6] it was -0.45%. For the same compound, the inhibition is 2.03% in assay [7], 2.19% in assay [8], 10.9% in assay [9] and -3.44% in assay [10].

As to `CC1=C(C(=O)Nc2ccc3[nH]nc(C)c3c2)C(c2ccc(C(F)(F)F)cc2)CC(=O)N1` (stereo not given), the inhibition was 18.9% in assay [1]; 2.07% in assay [2]; 7.21% in [3]; 0.38% in [4]; 5.99% in assay [5]; 1.33% in [6]. Moreover, the inhibition is 6.15% in [7], 4.08% in assay [8], 24.4% in assay [9] and -0.12% in assay [10].

Take `CNC(=O)c1sc(-n2cnc3cc(OC)c(OC)cc32)cc1OCc1ccccc1C(F)(F)F`: the inhibition is 1.47% in assay [1]; 2.16% in assay [2]; 1.23% in assay [3]; 0.8% in [4]; 2.63% in assay [5]; 3.8% in assay [6]. The inhibition is 1.89% in assay [7], 3.22% in assay [8], 4.14% in assay [9] and 0.14% in assay [10].

On to `CN(C)CCNC(=O)Nc1ccc(N(C)c2ccnc(Nc3ccc(CS(C)(=O)=O)cc3)n2)cc1`, for which the inhibition was 3.59% in assay [1]; 3.14% in [2]; 3.11% in assay [3]; 0.71% in assay [4]; -2.21% in assay [5]; 3.61% in [6]. Also, the inhibition was 0.64% in [7], 2.62% in [8], 5.07% in [9] and 2.24% in [10].

For the compound `CS(=O)(=O)CCNCc1ccoc1-c1ccc2ncnc(Nc3ccc(OCc4ccccc4)cc3)c2c1`, the inhibition in [1] was -0.72%; in assay [2], 2.02%; in [3], 1.39%; in assay [4], 2.28%; in assay [5], -3.3%; in [6], 5.61%. Besides, the inhibition was 1.1% in assay [7], -0.71% in [8], -0.55% in [9] and 0.46% in [10].

Turning to `Cc1c2ccc(N(C)c3ccnc(Nc4cccc(S(N)(=O)=O)c4)n3)cc2nn1C`, the inhibition in assay [1] turned out to be 4.77%; in assay [2], 3.85%; in assay [3], 4.14%; in [4], 2.67%; in [5], 3.7%; in assay [6], 4.44%. For the same compound, the inhibition in assay [7] was found to be 8.06%; in [8] it was 3.77%; in [9] it was 4.2%; in assay [10], 3.67%.

As for `Cc1cc(O)cc(C)c1/C=C/c1cncc(C(N)=O)c1`, the inhibition was 1.18% in assay [1]; 1.6% in assay [2]; 2.14% in assay [3]; 3.61% in assay [4]; 3.1% in assay [5]; 1.2% in assay [6]. In addition, the inhibition is 1.31% in assay [7], 1.98% in assay [8], 1.85% in assay [9] and 2.5% in assay [10].

In the case of `COc1cc2c(cc1Nc1nc(Nc3cccc(F)c3C(N)=O)c3cc[nH]c3n1)N(C(=O)CN1CCN(C(C)C)CC1)CC2`, the inhibition in assay [1] was 11.7%; in [2], -0.48%; in assay [3], 1.29%; in [4], 1.96%; in assay [5], 0.58%; in assay [6], 0.73%. Further, the inhibition in assay [7] turned out to be 0.46%; in assay [8], 1.45%; in assay [9] it was 3.93%; in assay [10] it was 5.43%.

As to `c1cnn2ncc(-c3ccnc(NCCCN4CCOCC4)n3)c2c1`, the inhibition in assay [1] was found to be 0.49%; in assay [2], 1.8%; in assay [3], 3.79%; in [4], 0.34%; in [5], 5.05%; in [6] it was 5.66%. Also, the inhibition in [7] was determined as 8.34%; in assay [8], 2.28%; in [9] it was 2.5%; in [10] it was 3.24%.

Turning to `CCCNc1cccc(-n2ncc3c(N/N=C/c4ccncc4)ncnc32)c1`, the inhibition in assay [1] stood at 3.54%; in assay [2], 2.34%; in assay [3] it was 13.6%; in [4] it was 2.41%; in [5] it was 10.9%; in assay [6], 3.53%. The inhibition is 5.07% in assay [7], 1.8% in [8], 3.53% in assay [9] and -1.29% in assay [10].

Turning to `COc1cc(Nc2ncc(-c3ccccc3)o2)cc(OC)c1`, the inhibition in assay [1] was determined as 2.83%; in assay [2], 3.1%; in assay [3] it was 4.7%; in assay [4], 3.93%; in assay [5], 4.37%; in assay [6] it was 3.26%. Further, the inhibition in [7] was 3%; in assay [8], 2.43%; in assay [9], 5.67%; in assay [10], 2.86%.

For `CCn1c(-c2nonc2N)nc2cncc(C(=O)NCCNC)c21`, the inhibition in assay [1] stood at 37.3%; in [2] it was 3.75%; in [3], 18.1%; in [4], 2.29%; in assay [5], 17.7%; in [6], 21.3%. The inhibition in assay [7] came out at 66.2%; in assay [8], 3.01%; in assay [9], 8.23%; in assay [10], 2.58%.

On to `COc1cc(N2CCN(C(C)C)CC2)ccc1Nc1nc(Nc2cccc(F)c2C(=O)O)c2cc[nH]c2n1`, for which the inhibition in [1] worked out at 13%; in assay [2] it was 0.41%; in [3] it was 5.92%; in assay [4], 0.2%; in [5], 3.35%; in [6] it was 3.6%. In addition, the inhibition in assay [7] came out at 4.41%; in assay [8], 3.98%; in [9] it was 5.67%; in [10] it was 0.48%.

Take `Cc1ccc(-c2cc3c(NC(=O)C4CC4)ncnc3o2)cc1`: the inhibition in assay [1] was 2.4%; in [2], 2.2%; in assay [3], 3%; in assay [4], 5.33%; in assay [5], 8.63%; in [6] it was 3.61%. The inhibition in assay [7] worked out at 4.02%; in [8], 3.13%; in assay [9], 5.1%; in assay [10] it was 2.34%.

In the case of `N#Cc1cccc(Nc2ncc(-c3ccccc3)o2)c1`, the inhibition in assay [1] was -0.13%; in assay [2], 2.75%; in assay [3] it was 7.53%; in assay [4] it was 1.9%; in assay [5], -1.67%; in assay [6], 2.18%. Besides, the inhibition in assay [7] was 5.3%; in assay [8], 1.1%; in [9] it was 1.53%; in [10] it was -0.83%.

In the case of `Nc1nonc1-c1nc2cnccc2n1C1CC1`, the inhibition was 39.3% and 40.7% in [1]; 2.58% and 2.55% in assay [2]; 12.5% and 16.1% in assay [3]; 8.13% and 8.47% in assay [4]; 50.4% and 54.2% in [5]; 20% and 22.1% in assay [6]. Moreover, the inhibition in [7] was 61.8% and 65.5%; in assay [8] it was 5.9% and 3.15%; in assay [9] it was 14.3% and 11.5%; in assay [10], 1.84% and 3.94%.

For the compound `O=C(Nc1n[nH]c2nnc(-c3cccnc3)cc12)C1CC1`, the inhibition in [1] was 0.26%; in assay [2], 0.71%; in assay [3] it was -0.17%; in [4], -0.62%; in assay [5] it was 3.04%; in assay [6], -2.68%. The inhibition in [7] is -0.26%; in [8], -0.35%; in [9], 0.39%; in [10] it was 0.65%.

With `CCN1CCC(C(=O)Nc2n[nH]c3nnc(-c4cccc(F)c4F)cc23)CC1`, the inhibition was 0.55% in assay [1]; 0.58% in assay [2]; 1.25% in assay [3]; 2.32% in assay [4]; 0.65% in [5]; -1.34% in assay [6]. For the same compound, the inhibition was 1.23% in [7], 0.5% in [8], 2.46% in assay [9] and 1.01% in assay [10].
